Results: PubChem BioAssay (NCATS)
Values joined by “and” are separate entries in the source; they are usually repeats but may differ in a detail not shown here. Equal values may be shown once. Records with an inconclusive call do not appear. Entries that show only a call come without a potency. Active and inactive are the calls of the source. Calls come from the whole dose curve; as a rule, active = well fitted curve in the direction sought with a large enough effect; inconclusive = small, poorly fitted or top-dose-only effect, or another doubt; inactive = no such curve, though single readings can be large; an effect the other way counts as inactive or inconclusive.

Key:
[1] = molecular target: Arylsulfatase A (Homo sapiens) (UniProt P15289); experiment: qHTS screen for enhancers of Arylsulfatase A (ASA1): LOPAC Validation Assay (AID 720538); conditions: outcome: dose series up to 57.5 µM
Arylsulfatase A (Homo sapiens), sequence (P15289 whole entry, looked up): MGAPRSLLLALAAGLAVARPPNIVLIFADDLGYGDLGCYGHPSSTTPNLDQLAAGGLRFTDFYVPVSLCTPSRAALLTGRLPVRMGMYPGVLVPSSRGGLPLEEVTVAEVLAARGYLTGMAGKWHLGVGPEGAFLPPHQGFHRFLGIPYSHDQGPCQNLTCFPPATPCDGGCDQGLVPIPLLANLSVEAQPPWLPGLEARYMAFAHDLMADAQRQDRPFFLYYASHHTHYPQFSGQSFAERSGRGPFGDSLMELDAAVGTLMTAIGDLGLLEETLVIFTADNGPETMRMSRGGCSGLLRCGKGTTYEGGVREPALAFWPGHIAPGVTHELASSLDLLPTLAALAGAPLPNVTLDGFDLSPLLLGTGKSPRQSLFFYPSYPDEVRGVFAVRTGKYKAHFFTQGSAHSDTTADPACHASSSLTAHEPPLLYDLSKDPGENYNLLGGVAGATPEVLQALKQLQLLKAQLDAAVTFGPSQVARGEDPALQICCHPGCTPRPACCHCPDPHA
Summary of the method: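 Enhancer assay in patient-derived MLD fibroblasts carrying ASA-I179S: 48 h compound exposure at 37 C, then 14 h room-temperature pNCS turnover (0.5 mM final) in lysis buffer. Read by fluorescence at 525/598 nm after NaOH stop.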

[2] = qHTS for compounds that reverse cellular toxicity of Amyloid beta (A-beta) peptide in yeast: LOPAC Validation Assay (AID 720559)
Summary of the method: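 Rescue of A-beta toxicity was scored as yeast growth by 600 nm absorbance after 48 hr at 30 C with compound. Normalization used DMSO (negative) and equimolar ferric chloride plus clioquinol (positive).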

[3] = qHTS for Activators of Parkin Expression: LOPAC Validation Assay (NLuc Reporter) (AID 720572)
Summary of the method: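 Compound effects on Parkin promoter activity were measured as NanoLuc luminescence after 24 h at 37 C. The neuronal reporter line also carried FLuc, which was read first. LOPAC compounds were tested at 7 concentrations, with normalization to DMSO (0%) and positive control (100%).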

[4] = molecular target: T1, Hexokinase-4 (Homo sapiens) + Glucokinase regulatory protein (Homo sapiens) (UniProt P35557+Q14397); experiment: qHTS assay for inhibitors of recombinant human GCK-GKRP interaction: Diaphorase-coupled assay (AID 743205)
T1 sequence (P35557 whole entry, looked up): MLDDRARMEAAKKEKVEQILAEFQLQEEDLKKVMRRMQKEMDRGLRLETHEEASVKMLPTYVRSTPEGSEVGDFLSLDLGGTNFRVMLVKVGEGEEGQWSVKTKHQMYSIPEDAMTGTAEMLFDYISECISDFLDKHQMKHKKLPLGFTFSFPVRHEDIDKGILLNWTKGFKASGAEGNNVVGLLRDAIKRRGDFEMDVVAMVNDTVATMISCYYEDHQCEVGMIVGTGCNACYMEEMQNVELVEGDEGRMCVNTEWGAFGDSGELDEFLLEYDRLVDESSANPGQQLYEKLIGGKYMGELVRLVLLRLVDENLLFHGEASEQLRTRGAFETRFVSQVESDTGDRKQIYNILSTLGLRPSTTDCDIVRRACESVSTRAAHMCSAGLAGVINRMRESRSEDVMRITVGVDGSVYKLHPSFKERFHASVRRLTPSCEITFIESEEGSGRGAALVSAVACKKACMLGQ
T1 sequence (Q14397 whole entry, looked up): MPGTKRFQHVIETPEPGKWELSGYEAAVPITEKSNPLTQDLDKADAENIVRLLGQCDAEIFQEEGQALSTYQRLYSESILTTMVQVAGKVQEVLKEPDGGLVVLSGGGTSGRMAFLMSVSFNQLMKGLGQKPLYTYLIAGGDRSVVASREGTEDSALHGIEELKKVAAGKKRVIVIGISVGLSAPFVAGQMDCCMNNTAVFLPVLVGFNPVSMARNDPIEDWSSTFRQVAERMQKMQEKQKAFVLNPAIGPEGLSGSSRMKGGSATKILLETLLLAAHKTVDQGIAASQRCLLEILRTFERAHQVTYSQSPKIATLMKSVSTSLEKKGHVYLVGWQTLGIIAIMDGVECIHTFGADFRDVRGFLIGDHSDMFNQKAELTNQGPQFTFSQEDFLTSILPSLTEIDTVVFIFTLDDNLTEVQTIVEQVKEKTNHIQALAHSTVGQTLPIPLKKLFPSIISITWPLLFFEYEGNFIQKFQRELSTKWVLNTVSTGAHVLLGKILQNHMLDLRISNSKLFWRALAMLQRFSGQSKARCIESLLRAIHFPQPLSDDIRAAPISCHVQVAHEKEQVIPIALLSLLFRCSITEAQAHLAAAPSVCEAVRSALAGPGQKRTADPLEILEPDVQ
Summary of the method: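 A kinetic fluorescence read (Ex 525/Em 590 nm, every minute for 30 minutes) tracked resorufin from a G6PDH-diaphorase coupled GCK reaction. It contained 10 nM GST-GCK, 10 nM FLAG-GKRP, 5 mM glucose, 0.4 mM ATP in Hepes pH 7.6. Normalized to with/without-enzyme DMSO controls.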

[5] = molecular target: T1, Hexokinase-4 (Homo sapiens) + Glucokinase regulatory protein (Homo sapiens); experiment: qHTS assay for inhibitors of recombinant human GCK-GKRP interaction: ADP-Glo assay (AID 743206)
Summary of the method: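 Pin-transferred compounds meet a 15 nM GST-GCK/15 nM FLAG-GKRP/2 uM S6P mix (dispense concentrations). ATP is then added to 0.4 mM final with 5 mM glucose, and the reaction runs 60 min at room temperature. ADP is quantified luminescently.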

[6] = molecular target: T1, Hexokinase-4 (Homo sapiens) + Glucokinase regulatory protein (Homo sapiens); experiment: qHTS assay for inhibitors of recombinant human GCK-GKRP interaction: HTRF assay (AID 743207)
Summary of the method: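 After 60 min equilibration at room temperature with anti-FLAG XL665 and anti-GST antibodies, FRET ratio (665/615 nm, excitation 320 nm) was read. Proteins: GST-GCK and FLAG-GKRP, each 5 nM, plus 2 uM S6P, pH 7.1 buffer; GCK-free wells define minimum signal.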

[7] = qHTS Assay for Identifying Gametocytocidal Compounds (AID 743244); note: potency is the fitted concentration of half-maximal effect;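 for max response: actives lower the fluorescent signal which means gametocytes are killed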; conditions: P. falciparum 3D7 stage III-V gametocytes, alamarBlue, 72 h; max response: active compounds read low
Summary of the method: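 Stage III–V gametocytes of P. falciparum 3D7 were seeded at 20,000 cells/well onto pre-dispensed compounds. After 72 h, 37 °C, 5% CO2, alamarBlue was added for another 24 h.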

[8] = qHTS for Activators of Parkin Expression: LOPAC Validation Assay (FLuc Reporter) (AID 720573)
Summary of the method: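 FLuc signal from Parkin-promoter coincidence reporter neuronal cells, normalized to DMSO and positive control (100%). Cells (1,500/well) pre-incubated 24 h, then exposed to LOPAC compounds in 7-point dose response for 24 h at 37 C, 5% CO2.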

SMILES | outcome [1] | outcome [2] | outcome [3] | outcome [4] | outcome [5] | outcome [6] | max response [7] | outcome [8] | Potency [7]
Cn1cnc(CCN)c1 | inactive | inactive | inactive | inactive | inactive | inactive | 33.2% (inactive) | – | –
NC1CCc2cc(O)c(O)cc2C1 (stereo not given) | inactive | inactive | inactive | inactive | inactive | inactive | 20.3% (inactive) | inactive | –
CNCCc1c[nH]c2ccc(O)cc12 | inactive | inactive | inactive | inactive | inactive | inactive | – | – | –
COc1cc(C(O)CN)ccc1O (stereo not given) | inactive | inactive | inactive | inactive | inactive | inactive | 2.34% (inactive) | – | –
CC(=O)NCCc1c[nH]c2ccccc12 | inactive | inactive | inactive | inactive | inactive | inactive | 17.3% (inactive) | – | –
CS(=N)(=O)CC[C@H](N)C(=O)O (stereo not given in full) | inactive | inactive | inactive | inactive | inactive | inactive | -10.6% (inactive) | – | –
CC(=O)[C@H]1CCC2C3CC[C@H]4C[C@H](O)CC[C@]4(C)C3CC[C@@]21C (stereo not given in full) | inactive | inactive | inactive | inactive | inactive | inactive | 27.5% (inactive) | inactive | –
O=C(O)[C@@H]1CCN1 | inactive | inactive | inactive | inactive | inactive | inactive | 23.1% (inactive) | – | –
NC(CCP(=O)(O)O)C(=O)O (stereo not given) | inactive | inactive | inactive | inactive | inactive | inactive | 12.6% (inactive) | – | –
NC(CP(=O)(O)O)C(=O)O (stereo not given) | inactive | inactive | inactive | inactive | inactive | inactive | 4% (inactive) | – | –
NC1CC1c1ccccc1 (stereo not given) | inactive | inactive | inactive | inactive | inactive | inactive | 14.3% (inactive) | – | –
CC(C)NC(C)Cc1ccc(I)cc1 (stereo not given) | inactive; inhibitor; fitted 0.3013 uM | inactive | inactive | inactive | inactive | inactive | 8.77% (inactive) | inactive | –
O=C(O)CC[N+](=O)[O-] | inactive | inactive | inactive | inactive | inactive | inactive | 13% (inactive) | – | –
O=C1CCCN1CC#CCN1CCCC1 | inactive | inactive | inactive | inactive | inactive | inactive | 30.9% (inactive) | – | –
CCCN(CCC)C1CCc2ccc(O)cc2C1 (stereo not given) | inactive; inhibitor; fitted 0.0338 uM | inactive | inactive | inactive | inactive | inactive | 6.52% (inactive) | – | –
C[C@@H](N)Cc1cnc[nH]1 | inactive | inactive | inactive | inactive | inactive | inactive | 1.66% (inactive) | – | –
COC(=O)[C@@H](N)CCCN=C(N)N[N+](=O)[O-] | inactive | inactive | inactive | inactive | inactive | inactive | 6.28% (inactive) | – | –
CCCCc1ccc(C(=O)O)nc1 | inactive | inactive | inactive | inactive | inactive | inactive | 4.22% (inactive) and 15% (inactive) | – | –
NC(N)=NOCCC(N)C(=O)O (stereo not given) | inactive; inhibitor; fitted 2.3934 uM | inactive | inactive | inactive | inactive | inactive | 10.4% (inactive) | – | –
CC(C)Oc1cccnc1N(C)C1CCN(Cc2ccccc2)CC1 | inactive | inactive | inactive | inactive | inactive | inactive | -6.11% (inactive) | – | –

SMILES | outcome [1] | outcome [2] | outcome [3] | outcome [4] | outcome [5] | outcome [6] | max response [7] | outcome [8] | Potency [7]
CCCN1CCO[C@@H]2c3cc(O)ccc3OC[C@H]21 | inactive | inactive | inactive | inactive | inactive | inactive | -5.59% (inactive) and 5.71% (inactive) | – | –
NC(=NCCC[C@H](N)C(=O)O)N[N+](=O)[O-] | inactive | inactive | inactive | inactive | inactive | inactive | 11.8% (inactive) | – | –
S=C(NC1CCCCC1)N1CCC(c2cnc[nH]2)CC1 | inactive | inactive | inactive | inactive | inactive | inactive | 16.5% (inactive) | – | –
CC1=NN=C(c2ccc(N)cc2)c2cc3c(cc2C1)OCO3 | inactive | inactive | inactive | inactive | inactive | inactive | 7.34% (inactive) | – | –
NCCc1c[nH]c2ccc(O)cc12 | inactive; inhibitor; fitted 4.2562 uM | inactive | inactive | inactive | inactive | inactive | 9.61% (inactive) | – | –
CCCN(CCC)[C@@H]1CCc2ccc(O)cc2C1 | inactive | inactive | inactive | inactive | inactive | inactive | 10.7% (inactive) | – | –
CC[C@@]1(O)C(=O)OCc2c1cc1n(c2=O)Cc2cc3ccccc3nc2-1 | inactive | inactive | inactive | inactive | inactive | inactive | -1.6% (inactive) | – | –
C[C@]12CCC3C(CC[C@H]4C[C@H](O)CC[C@]34C)C1CC[C@@H]2C(=O)CO (stereo not given in full) | inactive; inhibitor; fitted 2.3934 uM | inactive | inactive | inactive | inactive | inactive | 12.3% (inactive) | – | –
c1ccc2sc(C3(N4CCCCC4)CCCCC3)cc2c1 | – | inactive | inactive | inactive | inactive | inactive | 6.13% (inactive) | inactive | –
CCC1(CCC(C)C)C(=O)NC(=O)NC1=O | – | – | – | – | – | – | 2.89% (inactive) | – | –
Clc1ccc(C(c2ccc(Cl)cc2)n2cc[n+](CC(OCc3ccc(Cl)cc3Cl)c3ccc(Cl)cc3Cl)c2)cc1 (stereo not given) | – | – | – | – | – | – | – | – | 1 µM (active)
C[C@]12N[C@H](Cc3ccccc31)c1ccccc12 | inactive | – | – | inactive | inactive | inactive | -6.68% (inactive) and -2.83% (inactive) and -7.09% (inactive) | – | –
CC[C@@H](C(=O)O)C1CC[C@H](C)C([C@@H](C)[C@H](O)[C@H](C)C(=O)[C@H](CC)C2O[C@]3(C=C[C@@H](O)[C@]4(CC[C@@](C)(C5CC[C@](O)(CC)[C@H](C)O5)O4)O3)[C@H](C)C[C@@H]2C)O1 (stereo not given in full) | – | – | – | – | – | – | – | – | 0.0526 µM (active)
CN[C@@H](C)C(=O)N[C@H]1CCCC[C@H]2CC[C@@H](C(=O)N[C@@H](c3ccccc3)c3cn(CCCCc4ccc(CCCCn5cc([C@@H](NC(=O)[C@@H]6CC[C@@H]7CCCC[C@H](NC(=O)[C@H](C)NC)C(=O)N76)c6ccccc6)nn5)cc4)nn3)N2C1=O | – | – | – | – | – | – | – | – | 2.64 µM (active)
C[N+](C)(C)CC(=O)O | – | – | – | – | – | – | -4.91% (inactive) | – | –
O=C(O)c1ccc(O)c2ncc(N3CCOCC3)cc12 | – | – | – | – | – | – | – | – | 9.35 µM (active)
NC1=NC(=O)N2CC12 (stereo not given) | – | – | – | – | – | – | -4.05% (inactive) | – | –
C[C@@H]1O[C@H](C[N+](C)(C)C)C[C@H]1O | – | inactive | inactive | inactive | inactive | inactive | 7.91% (inactive) | – | –
CC(O)CN1CCN(CC(=O)[O-])CCN(CC(=O)[O-])CCN(CC(=O)[O-])CC1.[Gd+3] (stereo not given) | – | – | – | – | – | – | 1.03% (inactive) and -10.9% (inactive) | – | –
c1ccc(C2(c3ccccc3)CC2C2=NCCN2)cc1 (stereo not given) | – | inactive | inactive | inactive | inactive | inactive | -4.94% (inactive) and 21.7% (inactive) | – | –
